Bioassay records: PubChem BioAssay, National Center for Advancing Translational Sciences (NCATS)
The list is not random: actives were taken first. Their share in the collection is about 7.3%.
ELG1 genotox: genotoxicity induction in ELG1-luciferase HEK293T cells; AID 504466; Potency, µM (series often up to 46 µM), for inactives: top-dose activity change, positive = activation, hits mostly activators; HEK293T ELG1-luciferase reporter, luminescence, 16 h; actives 1.3% (n = 330,000); also: % of control where 0% means no effect; nearly all actives have a fitted effect of over 60% in size
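Luminescence read-out: rising ELG1-luciferase signal, reflecting elevated ELG1 protein under genetic stress, flags genotoxic compounds. Cells were treated for 16 hr at 37 °C before ONE-Glo detection.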
Rab9 promoter act: activators of Rab9 promoter; Huh7 Rab9 promoter-luciferase reporter, luminescence, 24 h; actives 2.8% (n = 320,000); AID 485297; Potency, µM (top dose mostly 9.22 µM), without a hit: top-dose activation, negative = inhibition, hits mostly activators; also: % of control where 0% means no effect; nearly all actives have a fitted effect of over 60% in size
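Cells were plated at 1500 per well in reduced-serum medium with 10% FBS and left 2 h. Compound in DMSO was then added for 24 h at 37 °C. Reporter signal was read by luminescence after 10 min with luciferase detection reagent.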
SMN2 splice up: enhancers of SMN2 splice variant expression. HEK293 SMN2-luciferase splicing reporter, luminescence, 30-36 h. Potency, µM (series often up to 46.1 µM), for the others: at the top dose activity change, positive = activation, hits mostly activators. actives 2.8% (n = 210,000). AID 1458; also: % of control where 0% means no effect; nearly all actives have a fitted effect of over 55% in size
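HEK293 cells carry an SMN2 minigene-luciferase reporter in which exon 7 inclusion puts luciferase in frame. Cells were seeded at 2000 cells/well, attached for 10-12 hours, then exposed to compounds for 30-36 hours at 37C before ONE-Glo luminescence.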
Luc counter: Kinase-Glo luciferase inhibition (counter-screen). Q27757. Kinase-Glo luciferase, ATP luminescence, 8 min. Potency, µM (titrated, usually from 38.3 µM), inactives show at the highest dose activity change, negative = inhibition, most hits filed as inhibitors. actives 0.28% (n = 200,000); also: % is scaled to controls: 0 for no effect and ±100 for the full control effect; nearly all actives have a fitted effect of over 60% in size
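Recombinant Kinase-Glo luciferase, 10 uM ATP (linear range), luciferin; imidazole pH 7.2 / KCl / MgCl2 / Tween / BSA buffer; 8 min RT; luminescence.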
FLuc modulator: counter-screen for miR-21 project: firefly luciferase inhibitors or activators. P08659. purified FLuc, Km substrates, luminescence inhibition. Potency, µM (doses to about 57.5 µM), for the others: top-dose activity change, negative = inhibition, actives largely listed as inhibitors. actives 6.9% (n = 360,000). AID 588342;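 also: plate controls were vehicle for no effect and reference inhibitor for full effect; nearly all actives have a fitted effect of over 55% in size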
Target sequence (P08659 whole entry, looked up): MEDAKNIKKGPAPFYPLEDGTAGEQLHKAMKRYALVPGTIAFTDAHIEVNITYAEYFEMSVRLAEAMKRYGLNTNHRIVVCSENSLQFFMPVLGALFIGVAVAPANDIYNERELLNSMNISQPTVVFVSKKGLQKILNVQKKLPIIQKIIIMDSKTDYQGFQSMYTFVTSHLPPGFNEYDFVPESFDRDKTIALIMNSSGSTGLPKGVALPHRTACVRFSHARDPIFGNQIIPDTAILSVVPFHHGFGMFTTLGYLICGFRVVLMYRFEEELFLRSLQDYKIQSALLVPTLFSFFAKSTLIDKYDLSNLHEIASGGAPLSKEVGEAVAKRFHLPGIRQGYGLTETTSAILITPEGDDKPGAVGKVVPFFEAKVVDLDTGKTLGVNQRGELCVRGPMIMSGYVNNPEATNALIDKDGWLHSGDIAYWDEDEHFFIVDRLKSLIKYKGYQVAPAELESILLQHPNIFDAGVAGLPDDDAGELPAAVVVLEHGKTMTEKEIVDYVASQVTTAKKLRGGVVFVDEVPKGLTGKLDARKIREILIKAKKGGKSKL
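Biochemical qHTS of compounds, final roughly 60 µM downward over six points, against 10 nM purified firefly luciferase using Km concentrations of substrates (10 uM D-luciferin, 10 uM ATP) in Tris acetate pH 7.5 buffer; luminescence output.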
NPC1 prom act: NPC1 promoter activation. Huh7 NPC1 promoter luciferase reporter, 24 h. actives 2.4% (n = 320,000). Potency, µM (top dose mostly 9.22 µM), inactives show top-dose activation, actives largely listed as activators; also: % of control where 0% means no effect; nearly all actives have a fitted effect of over 60% in size
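Stably transfected Huh7 (NPC1 promoter→luciferase), 1500 cells/well in Opti-MEM + 10% FBS, 2 h settle, then compound 24 h at 37 °C. Luminescence after 10 min with Amplite reagent.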
An asterisk follows results filed as active; ? = inconclusive; · = no result shown; [ ] = remark or other dose. Calls follow the shape of the dose curve; as a rule, active = well fitted curve in the direction sought with a large enough effect; inconclusive = small, poorly fitted or top-dose-only effect, or another doubt; inactive = no such curve, though single readings can be large; an effect the other way counts as inactive or inconclusive. Potency is read from the fitted curve at half-maximal effect.

SMILES | ELG1 genotox | Rab9 promoter act | SMN2 splice up | Luc counter | FLuc modulator | NPC1 prom act
O=C(NCCc1ccccc1)c1cnc2ccccc2n1 | ? | 1.4µM* | · | · | 8.5µM* | 3.5µM*
Cc1onc(-c2ccccc2)c1C(=O)N/N=C/C(Br)=C/c1ccccc1 | ? | -4% | -59% | 0% | -4% | 2%
O=C(NN1C(=O)/C(=C/c2ccc(O)c([N+](=O)[O-])c2)SC1=S)c1ccccc1Cl | -6% | -1% | -21% | -8% | 17µM* | 0%
c1ccc(Oc2ccc3ccccc3n2)cc1 | ? | 5% | -5% | -6% | 17µM* | 17%
CCCc1ccc2oc(C(=O)NCc3nnc(C)o3)c(C)c2c1 | 9.2µM* | 2.8µM* | · | · | 9.5µM* | 2µM*
O=C(/C=C/c1ccc(Cl)c(Cl)c1)NC1=NCCS1 | 18% | 2.2µM* | 15% | 4% | ? | 2.8µM*
CCOC(=O)C1=C(CS(=O)(=O)c2ccc(C(C)(C)C)cc2)NC(=O)NC1c1cccc(OC)c1 (stereo unspecified) | · | · | -19% | · | 4% | ·
Cc1cc(N)n(-c2nc3ccccc3s2)n1 | -13% | -11% | · | -1% | -2% | -10%
Cc1cc(C)c(Nc2ncccc2C(=O)O)c(C)c1 | 2% | -13% | · | -3% | -12% | 0%
COc1ccc(NC(=O)c2c(C)oc3ccc(O)c(CN4CCN(C)CC4)c23)cc1Cl | · | · | -8% | · | -3% | ·
Cc1cc(C)n(CC(=O)N/N=C/c2cccs2)n1 | 7% | 3% | -7% | -4% | 17µM* | -2%
O=C(OCc1ccc(COC(=O)c2ccc(O)cc2)cc1)c1ccc(O)cc1 | -8% | -6%[1.84 µM] | · | · | -5% | 3%
CN(C(=O)COC(=O)c1ccc(Cl)c(S(=O)(=O)N2CCCCC2)c1)C1(C#N)CCCCC1 | 0% | -8% | · | · | -15% | -2%
CCOc1ccc(-c2nn(-c3ccccc3)cc2C2NC(=O)NC(C)=C2C(=O)OC(C)C)cc1 (stereo unspecified) | · | · | -24% | · | -19% | ·
COc1ccc(OCc2cc(C(=O)N(C)Cc3nccn3C)no2)c2ccccc12 | -5% | 0% | · | · | 6% | -3%
COC(=O)c1sc2cccc(F)c2c1S(=O)(=O)N1CCN(c2cccc(C)c2)C(C)C1 (stereo unspecified) | · | · | · | · | -3% | ·
CCCc1cc(=O)n2c([nH]c3ccccc32)c1C#N | 1% | ? | -3% | 12% | 6.7µM* | 20%
Cc1cc(/C=N/NC(=O)c2cccc(F)c2)c(C)n1-c1ccccc1 | ? | 1.6µM* | 27% | -7% | 1.2µM* | 3.2µM*
CC(=O)Cc1nsc(NC(=O)c2ccc(-c3cccc(Cl)c3)o2)n1 | -2% | 0% | 20% | 0% | 11µM* | 2%
Cc1ccccc1-c1noc(-c2cc3ccccc3oc2=O)n1 | · | · | · | · | 1.9µM* | ·
Clc1cccc(-c2cc3nc4c(c(NCc5ccco5)n3n2)CCCC4)c1 | 16% | 2µM* | ? | 7% | 5.4µM* | 3.5µM*
CC(C)CNS(=O)(=O)c1cc(C(=O)OCC(=O)c2ccc3c(c2)OCCO3)c(Cl)cc1Cl | 4% | -14% | -8% | 2% | 12µM* | -1%
COc1ccc2nc(/N=C/c3c(C)[nH]n(-c4ccc(C)cc4C)c3=O)sc2c1 | 9% | 17% | 18% | 4% | 27µM* | 0%
COC(=O)c1ccccc1NC(=O)/C=C/c1ccco1 | -5% | 28% | 15% | -11% | 15µM* | 10%
CCCCC(=O)Nc1cccc(C(=O)N/N=C/c2ccc(OC)cc2OC)c1 | 0% | 1% | -18% | -3% | 17µM* | -1%
COc1cc(/C=N/N=C2/NC(=O)C(c3ccccc3)S2)ccc1O (stereo unspecified) | ? | -3% | 8% | 0% | ? | -2%
O=C1/C(=C\Nc2ccc(Cl)cc2)CCN1c1ncccn1 | ? | 0.89µM* | 20µM* | -5% | 4.8µM* | 2µM*
C/C(=N/OC(=O)c1ccc(C)cc1)C(=O)c1ccc(Br)cc1 | 4% | 8% | · | · | -18% | -4%
